Most compounds without a hit are left out; they make up all but 31% or so of the library.
CYP2C19 activ: increases human CYP2C19 enzyme activity. recombinant CYP2C19, luciferin-H EGE luminescence; stronger effect = higher value; 0 = fully inhibited enzyme, 1 = untreated enzyme. AID 1025. 96,000 tested, under 10 active. activation factor at 5 µM. P33261;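 active = activation factor of at least 2 at 5 µM in the primary screen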;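 note: 0 = wells with 2.5 mM tranylcypromine and 1 = vehicle-only wells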
CYP2C9 inh: blocks human cytochrome P450 2C9; AID 777; inhibition, % at 5 µM; CYP2C9 Supersomes, luciferin-H conversion, luminescence; hit rate 20% among 96,000;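 active = blocking of liver enzyme CYP2C9 beyond about 50% at 5 µM, limit read from the data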
Target sequence (P11712 whole entry, looked up): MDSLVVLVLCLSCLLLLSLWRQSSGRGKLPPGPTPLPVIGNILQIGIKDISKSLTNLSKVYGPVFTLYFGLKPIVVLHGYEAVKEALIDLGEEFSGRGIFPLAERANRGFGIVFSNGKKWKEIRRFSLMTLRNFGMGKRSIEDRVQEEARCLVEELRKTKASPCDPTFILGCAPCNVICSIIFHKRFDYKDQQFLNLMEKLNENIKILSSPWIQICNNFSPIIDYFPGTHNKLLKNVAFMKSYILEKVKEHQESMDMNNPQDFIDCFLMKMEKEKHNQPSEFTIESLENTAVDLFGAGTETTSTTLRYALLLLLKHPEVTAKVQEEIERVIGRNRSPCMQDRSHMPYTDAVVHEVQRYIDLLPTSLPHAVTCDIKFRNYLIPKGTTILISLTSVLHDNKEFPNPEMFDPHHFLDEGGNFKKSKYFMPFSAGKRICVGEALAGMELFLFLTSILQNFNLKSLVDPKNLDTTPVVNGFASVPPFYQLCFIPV
CYP2C19 inhib: inhibitors of human CYP2C19; P33261; CYP2C19 Supersomes, luciferin-H EGE luminescence, 30 min; inhibition, % at 5 µM; hit rate 21% among 96,000; AID 778;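 active = CYP2C19 inhibition above a set limit at 5 µM in the primary screen, cut at about 50% in these data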;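 note: plate controls were negative control wells for no effect and 2.5 mM tranylcypromine positive control for full effect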
CYP2C9 act: increases human cytochrome P450 2C9 activity. hit rate 1.4% among 96,000. activation factor at 5 µM. recombinant CYP2C9, luciferin-H conversion, luminescence; stronger effect = higher value; factor 1 = untreated enzyme, 0 = blocked;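 active = activation factor of 2 or more for CYP2C9 at a 5 µM dose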;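 note: 0 = sulfaphenazole-blocked wells and 1 = vehicle-only wells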
* hit, by the source's call.

SMILES	CYP2C19 activ	CYP2C9 inh	CYP2C19 inhib	CYP2C9 act
CCc1c(C)sc(NC(=O)OC)c1C(=O)N1CCCCC1	0.5	-1.7	52.5*	1
C=CCn1c(N)c(C(=O)Nc2ccccc2OC)sc1=S	0.2	84.7*	77.7*	0.2
COc1ccc2cc(CN(CC3CCCO3)S(=O)(=O)c3ccccc3)c(=O)[nH]c2c1 (stereo not drawn)	1.2	85.6*	-16.7	0.1
CCN(CCCNC(=O)C1CCC(=O)N1C(C)C)c1cccc(C)c1 (stereo not drawn)	0.8	10.6	23.0	0.9
CS(=O)(=O)N(CC(=O)Nc1cccc(F)c1)Cc1ccccc1	0.1	81.6*	90.9*	0.2
COc1cc(C(=S)N2CCC(C(N)=O)CC2)ccc1O	0.9	3.6	5.7	1
Cn1c(=O)c2ncn(CC(=O)Nc3cc(C(F)(F)F)ccc3N3CCOCC3)c2n(C)c1=O	0.6	56.8*	40.8	0.4
NS(=O)(=O)c1ccc(NC(=O)C2CCCO2)cc1 (stereo not drawn)	1	-10.3	3.2	1.1
O=C1/C(=C/c2ccccc2)CSc2sccc21	0.5	40.5	54.8*	0.6
CCC1CCCCN1C(=O)CSc1nnc(CNC(=O)c2ccco2)o1 (stereo not drawn)	0.9	-9.0	5.9	1.1
Cc1cc(C(F)F)n2nc(C(=O)Nc3cccnc3Cl)nc2n1	1.1	1.4	-7.2	1
CC1CCCC(C)N1C(=O)CSc1nnnn1Cc1ccccc1 (stereo not drawn)	0.8	5.3	19.8	0.9
Cc1nnc(SCC(=O)c2cc(C)n(C3CC3)c2C)s1	1	-35.6	-2.0	1.4
C=CCn1c(C)cc(C(=O)CSc2nc3ccccc3[nH]2)c1C	0.4	67.7*	61.5*	0.3
O=C(NCc1ccc(Cl)cc1)C1C2C=CC3(CN(Cc4cccnc4)C(=O)C13)O2 (stereo not drawn)	0.7	53.2*	29.5	0.5
CCn1cc(C(=O)Nc2ccc(C(=O)N3CCCC3)cc2)c(=O)c2ccc(C)nc21	0.9	2.0	6.8	1
C=C(C)Cn1c(SCCCO)nc2c1c(=O)[nH]c(=O)n2C	1.2	-33.1	-20.3	1.3
C=CCNc1nc(N2CCOCC2)c(C#N)c2c1CN(C)CC2	0.9	40.4	13.7	0.6
Cc1ccc(-c2nc3cccnc3o2)cc1NC(=O)COc1ccc(Cl)cc1C	0.7	63.8*	26.0	0.4
CC1CCN(C(=O)Cn2c(=O)n(CCc3ccccc3)c(=O)c3ccccc32)CC1	0.9	39.0	5.0	0.6
Brc1ccc(OCCCN2CCOCC2)cc1	0.2	2.7	78.0*	1
Cc1ccc(-n2c(SCC(=O)NCc3ccco3)nc3sc4c(c3c2=O)CC(C)(C)SC4)cc1	1	39.5	-1.4	0.6
O=S(=O)(c1cccs1)N1CCN(Cc2nc3ccccc3s2)CC1	0.2	83.2*	84.7*	0.2
CC1CCN(C(=O)CSc2nc3c(cnn3-c3ccc(Cl)cc3)c(=O)[nH]2)CC1	0.9	54.6*	5.0	0.5
CC1CN(c2nc3ccccn3c(=O)c2/C=C(\C#N)S(=O)(=O)c2ccccc2)CC(C)O1 (stereo not drawn)	0.2	83.9*	84.6*	0.2
SMILES	CYP2C19 activ	CYP2C9 inh	CYP2C19 inhib	CYP2C9 act
COc1cc(C2C3=C(CC(c4ccco4)CC3=O)Nc3ccccc3N2C(C)=O)cc(OC)c1OC (stereo not drawn)	1.1	5.7	-6.6	0.9
CC(O)CN(Cc1cccc(Cl)c1)CC(C)O (stereo not drawn)	1.1	-22.1	-6.8	1.2
CCC1Oc2ccccc2N(CC(=O)Nc2ccccc2OC)C1=O (stereo not drawn)	0.2	63.0*	77.5*	0.4
Cn1c(NC(=O)Cc2ccc(F)cc2)cc(=O)n(C)c1=O	1.1	-13.5	-13.3	1.1
Cn1nnc(-c2ccc(OCc3ccccc3F)cc2)n1	0.3	20.2	66.2*	0.8
Cc1nn(C)c(C(=O)Nc2ccc(Cn3cccn3)cc2)c1[N+](=O)[O-]	0.8	39.6	18.1	0.6
Fc1ccc(Sc2cc(Cl)c(-c3ccccc3)nn2)cc1	0.5	56.6*	45.4	0.4
CCC(=O)NCCn1ccc2ccccc21	1	7.2	2.5	0.9
O=S(=O)(/N=C(/Nc1ccccn1)c1ccccc1)c1ccccc1	1	7.7	-0.8	0.9
